PubChem BioAssay
Active and inactive are the calls of the source. Unless noted, no stated cut-off is given here; in the data, active means inhibition above about 80%; inactive means the rest.

Legend:
[1] = LFS_MB_P medulloblastoma growth inhibition, cell-based, chromothripsis tumors, cisplatin or BGB combos (AID 1671449); conditions: LFS_MB_P medulloblastoma cells;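 further: cells exposed for 96 hours; 0% = vehicle DMSO and 100% = killing by high DMSO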
[2] = HDN33 neuroblastoma growth inhibition, cell-based, chromothripsis tumors, cisplatin or BGB combos (AID 1671450); conditions: HDN33 neuroblastoma cells, stronger effect = higher value;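 further: cells exposed to compound for four days; 0% = vehicle DMSO and 100% = cell killing by high DMSO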
[3] = ICB984 medulloblastoma cell growth inhibition, synergistic combos for chromothripsis tumors, cisplatin or BGB combos (AID 1671451; call rule not given here;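 further: cells exposed for 96 hours before readout; 0% = vehicle DMSO and 100% = killing by high DMSO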); conditions: ICB984 medulloblastoma cells, drug combinations, stronger effect = higher value
[4] = LFS_MB_1R medulloblastoma cell growth inhibition, synergistic combos for chromothripsis tumors, cisplatin or BGB combos (AID 1671452); conditions: LFS_MB_1R medulloblastoma cells, stronger effect = higher value;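 further: cells exposed for 96 hours before readout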
[5] = HTB85 osteosarcoma cell growth inhibition, synergistic combos for chromothripsis tumors, BGB or cisplatin IC20 combos (AID 1671453); conditions: HTB85 osteosarcoma cells, drug combinations, stronger effect = higher value;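 further: cells exposed for 96 hours before readout; 0% = vehicle DMSO and 100% = high DMSO killing control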
[6] = CRL2098 osteosarcoma cell growth inhibition, synergistic combos for chromothripsis tumors, BGB or cisplatin IC20 combos (AID 1671454); conditions: CRL2098 osteosarcoma cells, drug combinations, stronger effect = higher value;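 further: cells exposed for 96 h before readout; 0% = vehicle DMSO and 100% = killing by high DMSO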
[7] = HD-MB03 medulloblastoma cell growth inhibition, synergistic combos for chromothripsis tumors, BGB or cisplatin IC20 combos (AID 1671455; in the data active means inhibition above about 83%;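 further: 0% = vehicle DMSO and 100% = high DMSO as cytotoxic control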); conditions: HD-MB03 medulloblastoma cells, stronger effect = higher value
[8] = UWB1.289 ovarian carcinoma cell growth inhibition, synergistic combos for chromothripsis tumors, BGB or cisplatin combos (AID 1671456); conditions: UWB1.289 ovarian carcinoma cells, stronger effect = higher value;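 further: cells exposed to compound for four days; 0% = vehicle DMSO and 100% = killing by high DMSO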
[9] = LFS_MB_2R medulloblastoma cell growth inhibition, synergistic combos for chromothripsis tumors, cisplatin combos (AID 1671457); conditions: LFS_MB_2R medulloblastoma cells, stronger effect = higher value;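 further: cells exposed to compound for four days before readout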
[10] = MDA-MB-436 breast carcinoma cell growth inhibition, synergistic combos for chromothripsis tumors, BGB or cisplatin combos (AID 1671458; call rule not given here;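 further: cells exposed for 96 hours; 0% = vehicle DMSO and 100% = killing by high DMSO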); conditions: MDA-MB-436 breast carcinoma growth inhibition, drug combinations, stronger effect = higher value
[11] = UWB1.289_BRCA1 ovarian cancer growth, cell-based, BGB or cisplatin combinations (AID 1671459); conditions: UWB1.289 BRCA1 ovarian carcinoma, drug combinations, stronger effect = higher value
[12] = human astrocyte viability loss, single and combined drugs, cytotoxicity control for chromothriptic childhood tumor combination screen, cell-based, BGB or cisplatin IC20 combos (AID 1671460); conditions: Human astrocytes, drug combinations, stronger effect = higher value;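 further: cells exposed to compounds for 96 hours before viability readout; 0% = vehicle and 100% = killing control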
[13] = growth inhibition of BT084 medulloblastoma cells, cell-based, ICGC_MB145, cisplatin and BGB IC40 combos (AID 1671461); conditions: drug combinations, stronger effect = higher value;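 further: cells exposed to drugs for 96 hours; 0% = vehicle DMSO and 100% = high DMSO full killing control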
[14] = growth inhibition of RCMB18 medulloblastoma cells, cell-based, cisplatin and BGB IC40 combos (AID 1671462); conditions: stronger effect = higher value;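 further: cells exposed to compound for four days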
[15] = growth inhibition of CRL1545 osteosarcoma cells, cell-based, cisplatin and BGB IC20 combos (AID 1671464); conditions: stronger effect = higher value;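 further: cells exposed to compound for 96 hours before readout; 0% = vehicle DMSO and 100% = high DMSO killing control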
[16] = at 0.5 µM, stronger effect = higher value
[17] = measured here: combination with BGB IC20, at 0.005 µM
[18] = measured here: combination with BGB IC40, at 0.005 µM
[19] = measured here: combination with BGB IC40, at 0.05 µM
[20] = measured here: combination with cisplatin, at 0.5 µM, stronger effect = higher value
[21] = measured here: combination with cisplatin, at 5 µM, stronger effect = higher value
[22] = measured here: with BGB IC20 combination, at 0.5 µM
[23] = measured here: with cisplatin IC20 combination, at 0.5 µM
[24] = measured here: 5 uM single agent, at 5 µM
[25] = measured here: combination with cisplatin, at 0.5 µM
[26] = measured here: combination with cisplatin, at 5 µM
[27] = measured here: with BGB IC20, at 0.5 µM
[28] = measured here: with BGB IC20, at 5 µM
[29] = measured here: with cisplatin IC20, at 0.5 µM
[30] = measured here: with cisplatin IC20, at 5 µM
[31] = measured here: combination with BGB at IC20, at 0.5 µM
[32] = measured here: combination with cisplatin at IC20, at 0.5 µM
[33] = measured here: combo with BGB at IC20, at 0.5 µM
[34] = measured here: combo with cisplatin at IC20, at 0.5 µM
[35] = measured here: inhibition with BGB combination, at 0.05 µM
[36] = measured here: inhibition with cisplatin combination, at 0.05 µM
[37] = measured here: BGB combination, at 0.5 µM
[38] = measured here: BGB combination, at 5 µM
[39] = measured here: cisplatin combination, at 0.5 µM
[40] = measured here: cisplatin combination, at 5 µM
[41] = BGB combination, concentration series, at 5 µM
[42] = cisplatin combination, concentration series, at 5 µM
[43] = measured here: combo with BGB IC20, at 0.5 µM
[44] = measured here: combo with cisplatin IC20, at 0.5 µM
[45] = cisplatin combination, at 0.5 µM
[46] = measured here: BGB IC40 combination 0.05 uM, at 0.05 µM
[47] = measured here: BGB IC40 combination, at 0.05 µM

COc1cccc2c1C(=O)c1c(O)c3c(c(O)c1C2=O)CC(O)(C(=O)CO)CC3OC1CC(N)C(OC2CCCCO2)C(C)O1 (stereo unspecified)
inhibition [1, 16]: -32.3% (inactive) | inhibition [1, 17]: 9.11% | inhibition [1, 18]: -11.4% | inhibition [1, 19]: -11.1% | inhibition [1, 20]: -47.4% | inhibition [1, 21]: 110% | inhibition ([2]; BGB combo, at 5 µM): 97.2% | inhibition ([2]; at 0.5 µM): 23.8% (inactive) | inhibition ([2]; cisplatin combo, at 5 µM): 99.2% | inhibition [2, 22]: 21.1% | inhibition [2, 23]: 4.67% | inhibition ([2]; single agent, at 5 µM): 99% | inhibition ([3]; BGB IC20 combo, at 0.005 µM): -23.2% | inhibition ([3]; BGB IC40 combo, at 0.005 µM): -47.6% | inhibition ([3]; BGB IC40 combo, at 0.05 µM): 94.7% | inhibition ([3]; at 0.5 µM): -38.2% (inactive) | inhibition ([3]; cisplatin combo, at 0.05 µM): 94.5% | inhibition ([3]; cisplatin combo, at 0.5 µM): -60.7% | inhibition ([3]; cisplatin combo, at 5 µM): -43.3% | inhibition [3, 24]: -14.9% | inhibition ([4]; at 0.5 µM): 60.2% (inactive) | inhibition [4, 19]: -55.1% | inhibition [4, 25]: 53.5% | inhibition [4, 26]: 95% | inhibition ([5]; at 0.5 µM): 56.2% (inactive) | inhibition [5, 27]: 23.4% | inhibition [5, 28]: 99% | inhibition [5, 29]: 91% | inhibition [5, 30]: 99.6% | inhibition ([5]; single agent, at 5 µM): 99.2% | inhibition ([6]; at 0.5 µM): 30.1% (inactive) | inhibition [6, 31]: 85.5% | inhibition [6, 32]: 33.2% | inhibition ([7]; at 0.5 µM): 70.5% (inactive) | inhibition [7, 33]: 69.8% | inhibition [7, 34]: 77.2% | inhibition ([8]; at 0.5 µM): 12.2% (inactive) | inhibition [8, 35]: 26.6% | inhibition [8, 36]: -27.7% | inhibition ([9]; at 0.5 µM): -17% (inactive) | inhibition [9, 25]: -2.89% | inhibition [9, 26]: 86.3% | inhibition ([10]; at 0.5 µM): 24.8% (inactive) | inhibition [10, 37]: 4.22% | inhibition [10, 38]: 64.7% | inhibition [10, 39]: 26.1% | inhibition [10, 40]: 84.5% | inhibition [11, 41]: 94.3% | inhibition ([11]; at 0.5 µM): 16.1% (inactive) | inhibition [11, 42]: 96.5% | inhibition ([12]; at 0.5 µM): 50% (inactive) | inhibition [12, 43]: 42.8% | inhibition [12, 44]: 39.2% | inhibition ([13]; at 0.5 µM): 2.98% (inactive) | inhibition [13, 45]: 23.2% | inhibition ([13]; cisplatin combination, at 5 µM): -6.21% | inhibition [13, 46]: -28.8% | inhibition ([13]; single agent, at 5 µM): 27% | inhibition ([14]; at 0.5 µM): 21.9% (inactive) | inhibition ([14]; cisplatin combo, at 5 µM): 71.1% | inhibition [14, 47]: -38.8% | inhibition [14, 25]: 44.2% | inhibition ([14]; single agent, at 5 µM): 71.6% | inhibition ([15]; at 0.5 µM): 91.3% (active) | inhibition [15, 22]: 85.6% | inhibition [15, 23]: 94.1% | inhibition ([15]; single agent, at 0.05 µM): -29.5% | inhibition ([15]; single agent, at 5 µM): 99.5%

CON=C1CN(c2nc3c(cc2F)c(=O)c(C(=O)O)cn3C2CC2)CC1CN (stereo unspecified)
inhibition [1, 16]: -25.3% (inactive) | inhibition [1, 17]: -14.3% | inhibition [1, 18]: -29% | inhibition [1, 19]: -34.5% | inhibition [1, 20]: -40.3% | inhibition [1, 21]: -32.3% | inhibition ([2]; BGB combo, at 5 µM): -16.7% | inhibition ([2]; at 0.5 µM): 7.67% (inactive) | inhibition ([2]; cisplatin combo, at 5 µM): -7.53% | inhibition [2, 22]: 8.62% | inhibition [2, 23]: 24.5% | inhibition ([2]; single agent, at 5 µM): -10.6% | inhibition ([3]; BGB IC20 combo, at 0.005 µM): -9.19% | inhibition ([3]; BGB IC40 combo, at 0.005 µM): -11.5% | inhibition ([3]; BGB IC40 combo, at 0.05 µM): -24.2% | inhibition ([3]; at 0.5 µM): -23.7% (inactive) | inhibition ([3]; cisplatin combo, at 0.05 µM): -30.6% | inhibition ([3]; cisplatin combo, at 0.5 µM): -28.8% | inhibition ([3]; cisplatin combo, at 5 µM): -12.6% | inhibition [3, 24]: -12.7% | inhibition ([4]; at 0.5 µM): -19.1% (inactive) | inhibition [4, 19]: -15.4% | inhibition [4, 25]: -33.2% | inhibition [4, 26]: -30.4% | inhibition ([5]; at 0.5 µM): 5.68% (inactive) | inhibition [5, 27]: 30.9% | inhibition [5, 28]: 13.1% | inhibition [5, 29]: -15.5% | inhibition [5, 30]: 2.1% | inhibition ([5]; single agent, at 5 µM): 3.62% | inhibition ([6]; at 0.5 µM): -6.34% (inactive) | inhibition [6, 31]: -22.3% | inhibition [6, 32]: 10.2% | inhibition ([7]; at 0.5 µM): -12.3% (inactive) | inhibition [7, 33]: -16.7% | inhibition [7, 34]: -12.2% | inhibition ([8]; at 0.5 µM): -4.81% (inactive) | inhibition [8, 35]: -8.23% | inhibition [8, 36]: -6.42% | inhibition ([9]; at 0.5 µM): -15.8% (inactive) | inhibition [9, 25]: -15.1% | inhibition [9, 26]: -25.5% | inhibition ([10]; at 0.5 µM): -11.3% (inactive) | inhibition [10, 37]: -3.57% | inhibition [10, 38]: -21.3% | inhibition [10, 39]: -27.7% | inhibition [10, 40]: -9.24% | inhibition [11, 41]: -28.4% | inhibition ([11]; at 0.5 µM): -4.07% (inactive) | inhibition [11, 42]: -3.27% | inhibition ([12]; at 0.5 µM): 0.97% (inactive) | inhibition [12, 43]: 7.71% | inhibition [12, 44]: 2.88% | inhibition ([13]; at 0.5 µM): -10.5% (inactive) | inhibition [13, 45]: -2.65% | inhibition ([13]; cisplatin combination, at 5 µM): -140% | inhibition [13, 46]: -26.9% | inhibition ([13]; single agent, at 5 µM): -46.4% | inhibition ([14]; at 0.5 µM): -9.98% (inactive) | inhibition ([14]; cisplatin combo, at 5 µM): 24.4% | inhibition [14, 47]: -6.9% | inhibition [14, 25]: 6.35% | inhibition ([14]; single agent, at 5 µM): -19.4% | inhibition ([15]; at 0.5 µM): -0.16% (inactive) | inhibition [15, 22]: -14.3% | inhibition [15, 23]: 5.39% | inhibition ([15]; single agent, at 0.05 µM): 4.29% | inhibition ([15]; single agent, at 5 µM): 16.8%
